# High-throughput results deposited in PubChem by National Center for Advancing Translational Sciences (NCATS).
# The list is not random: actives were taken first. Their share in the collection is about 14%.
# LmPK inhibitor: inhibitors of Leishmania mexicana pyruvate kinase; Potency, µM (highest dose often 57.5 µM), inactives show at the highest dose activity change, negative = inhibition, actives largely listed as inhibitors; AID 1721; purified LmPK, Kinase-Glo ATP luminescence, 1 h; 290,000 compounds, 0.37% hits; note: potency is the fitted concentration of half-maximal effect; % is set by controls: 0 for no effect and ±100 for the full control effect
#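 Pyruvate kinase activity monitored as ATP production (luciferase luminescence). Conditions: 0.1 nM enzyme, 0.5 mM PEP, 0.1 mM ADP, 1 h, RT; normalized against uninhibited and no-enzyme wells.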
# Cycloheximide cs: counter-screen for Shiga toxin inhibitors: cycloheximide protein synthesis inhibition; max response, %; cell reporter, cycloheximide protein synthesis inhibition counterscreen; 300,000 compounds, 12% hits; in the data active = max response mostly above about 13%, no sharp cut-off; inactive = mostly below about 14%; note: read at 38.3 µM for the half of the compounds with a filed dose; 0% is about no effect
# NS1 function inh: influenza NS1 inhibition; AID 2326; Potency, µM (highest dose often 46.1 µM), without a hit: at the top dose activity, positive = more growth; 270,000 compounds, 0.4% hits; calls by dose curve; note: potency is the fitted concentration of half-maximal effect; actives are rising curves; nearly all actives have a fitted effect of over 50% in size
#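 S. cerevisiae expressing influenza A NS1, grown in glucose, washed, then diluted 1:100 into pH 6.0 -URA galactose medium with 23 nl compound. Growth recovery read as OD600; NS1-free strain serves as control.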
# Shiga inhibitor: Shiga toxin inhibition; Vero cells, Shiga toxin protein synthesis inhibition reporter; inhibition, % at 38.7 µM; 290,000 compounds, 9.2% hits; in the data active = inhibition mostly above about 28%, no sharp cut-off; inactive = mostly below about 43%; note: 0% is about no effect
# Giardia FBPA inh: blocks Giardia fructose-bisphosphate aldolase activity; purified Giardia FBPA; Potency, µM (series often up to 59.6 µM), without a hit: at the top dose activity, negative = inhibition, actives largely listed as inhibitors; 290,000 compounds, 0.71% hits; AID 2451; note: potency is the fitted concentration of half-maximal effect; % is set by controls: 0 for no effect and ±100 for the full control effect; nearly all actives have a fitted effect of over 55% in size
# Target sequence (A8B2U2 whole entry, looked up): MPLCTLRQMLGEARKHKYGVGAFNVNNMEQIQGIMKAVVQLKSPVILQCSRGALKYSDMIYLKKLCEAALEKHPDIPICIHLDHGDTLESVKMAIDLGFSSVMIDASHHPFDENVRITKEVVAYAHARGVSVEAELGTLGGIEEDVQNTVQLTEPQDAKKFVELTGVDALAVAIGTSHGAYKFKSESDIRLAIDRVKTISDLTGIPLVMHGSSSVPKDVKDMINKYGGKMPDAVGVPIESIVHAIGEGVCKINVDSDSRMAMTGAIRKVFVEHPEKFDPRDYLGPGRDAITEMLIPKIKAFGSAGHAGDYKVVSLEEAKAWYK
#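 Giardia FBPA (40 nM reagent) was preincubated 10 min at RT with compound (up to 57.5 uM final), then substrate plus GAPDH/TPI/NAD/arsenate coupling system with diaphorase/resazurin was added; resorufin fluorescence (525/598 nm) was read after 20 min.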
# Active calls of the source: *; i = inactive; u = inconclusive; x = not tested or not shown; + = active, no number; ! = not active in a repeat; [ ] = another dose, or the depositor's remark. Unless noted, calls come from the whole dose curve; as a rule, active = well fitted curve in the direction sought with a large enough effect; inconclusive = small, poorly fitted or top-dose-only effect, or another doubt; inactive = no such curve, though single readings can be large; an effect the other way counts as inactive or inconclusive.
SMILES,LmPK inhibitor,Cycloheximide cs,NS1 function inh,Shiga inhibitor,Giardia FBPA inh
Nc1nnnn1/N=C/c1ccc(N2CCCCC2)c([N+](=O)[O-])c1,3.8%,37.6*,3.4%,62.7*,-2.5%
O=c1[nH]c(Cc2cccc(C(F)(F)F)c2)nc2ccccc12,6.6%,-6.6,5.0%,-10.4,-3.8%
CCc1cc(C(=O)N/N=C/c2ccc(OC)cc2)c2ccccc2n1,-0.6%,-1.9,-1.0%,-3.3,0.3%
O=C(Cc1cccs1)Nc1ccc(Cl)cc1,-0.2%,17.4*,-6.6%,+,-4.3%
CSCC[C@H](N)C(=O)N1CCC(C(=O)N[C@@H](C)C(=O)NCc2ccc(F)cc2)CC1,-6.9%,-3.8,-16.1%,-3.0,u
O=C1c2ccccc2C(=O)N1CCCC[C@]12Cc3ccccc3C(O1)c1c(c3ccccc3oc1=O)O2,2.0%[11.5 µM],-1.5,17.2%,i,17.6%[12.9 µM]
CCOc1ccc(-c2cc(C(=O)N3CCCC3)c3ccccc3n2)cc1,-3.4%,17.0,9.1%,31.1,x
O=C(NC(=S)N1CCCCC1)C12CC3CC(CC(C3)C1)C2,-5.0%,-3.6,5.4%,-6.3,2.3%
Cc1c(Cc2ccccc2)c(=O)oc2cc(OCC(=O)N3CCC(C(=O)O)CC3)ccc12,-6.4%,-1.9,u,-4.0,-0.6%
CCCNC(=O)c1nnsc1S(=O)c1ccc(Cl)cc1 (stereo not drawn),-4.5%,36.0*,x,17.7,-22.7%
C/C(=N\NC(=O)c1ccc(Cn2cc(Br)cn2)o1)c1ccc(NC(=O)c2ccoc2C)cc1,-1.3%,38.7*,-15.5%,65.1*,4.8%
O=C(c1ccco1)N1CCn2c1nc1ccccc12,u,28.8*,-13.2%,53.1*,0.0%
O=C(/C=C/Nc1ccc(F)c(Cl)c1)c1ccco1,-9.0%,68.2*,-11.9%,141.6*,u
CCCCn1c(-c2cc(Cl)ccc2OC)n[nH]c1=S,12.6µM*,-2.8,4.3%,-10.8,8.8%
COc1ccccc1CNCC(=O)Nc1ccc(N(C)C)cc1,1.1%,50.0*,1.6%,110.8*,u
NC(=O)n1c(O)c(C(=O)c2cccs2)c2cc(Cl)ccc21,x,-4.5,x,-4.5,-1.0%
CC[C@H](C)[C@@H](NC(=O)O[C@@H]1C(=O)c2ccc(OC)cc2O[C@H]1c1ccc2c(c1)OCO2)C(=O)OC,x,x,x,x,2.8%
C[N+](C)(C)CCN(Cc1cccs1)c1ccccn1,x,x,-7.7%,x,x
COc1cc(/C=N/NC(=O)c2cccnc2)ccc1OS(=O)(=O)c1cc(C)ccc1C,0.4%,17.0*,11.4%,5.7,0.0%
O=C(O)c1ccc(S(=O)(=O)N[C@H](Cc2ccc([N+](=O)[O-])cc2)C(=O)O)cc1,x,3.2,x,-2.4,0.2%
Cc1cccc(N2CCc3c2nc2ccc(Br)cc2c3N)c1,1.8%,16.3*,-21.9%,42.7,u
Cc1ccc(-c2onc3ccc(C4OCCO4)cc23)cc1,13.2%,14.0*,x,71.4*,1.5%
COc1ccc(NC(=O)N2CC[C@@]3(CCCNC3)C2)cc1,x,x,x,x,0.2%
Cc1cccc(CNc2ccnc(-c3cccc(C#N)c3)n2)c1,x,x,x,x,-5.8%
O=C(COC(=O)C1CC2C=CC1C2)NCCc1ccccc1 (stereo not drawn),0.1%,20.4*,-4.3%,24.8,3.0%
SMILES,LmPK inhibitor,Cycloheximide cs,NS1 function inh,Shiga inhibitor,Giardia FBPA inh
Cc1ccc(C)c(/C(=N\N=C(N)N)C2CC2)c1,x,x,-3.8%,x,x
O=C(Nc1cnc2sc3c(n2c1=O)CCCC3)c1ccc(F)cc1,-2.9%,25.4*,-35.6%,44.0*,-4.5%
COc1ccc(NC(=O)[C@H](Cc2c[nH]c3ccccc23)NC(=O)[C@@H]2Cc3ccccc3CN2)cc1,-1.3%,19.3*,7.0%,15.1,u
NS(=O)(=O)c1ccc2nc(NC(=O)c3ccc(Br)o3)sc2c1,12.4%,23.8*,x,49.9*,-4.8%
CCOC(=O)c1cn2nc(Oc3ccc(C)cc3)ccc2n1,-4.9%,43.3*,-0.6%,98.3*,4.9%
Cc1oc2ccc(O)cc2c1C(=O)c1ccc(Cl)cc1,-3.0%,17.0*,-84.2%,68.8,-25.0%
O=C(NC(=S)N1CCCCC1c1cccnc1)c1ccc(Br)cc1 (stereo not drawn),-5.8%,-1.8,-10.1%,-13.2,-22.1%
CC(=O)Oc1cc(-c2coc3cc(OC(C)=O)c(OC(C)=O)c(OC(C)=O)c3c2=O)cc(OC(C)=O)c1OC(C)=O,x,x,x,x,5.61µM*
Cc1sc2nc(CN3CCN(c4ccc(O)cc4)CC3)[nH]c(=O)c2c1C,14.1µM*,1.5,0.0%,4.6,u
O=C(NCc1cccs1)Nc1cccs1,14.6%,38.1*,u,33.4*,-5.0%[12.9 µM]
CCOC(=O)NC(=O)CSc1nc2ccc(OCC)cc2[nH]1,4.7%,-3.0,-0.3%,-9.1,0.6%
O=C(Nc1cccc([N+](=O)[O-])c1)C1COc2ccccc2O1 (stereo not drawn),2.5%,11.3*,-10.3%,15.1,7.6%
